Compound activity from PubChem.
FLuc inh: Firefly luciferase inhibition profiling of diverse chemical library using quantitative high-throughput screening. Luciferin 4-monooxygenase (Photinus pyralis), P08659. purified P. pyralis luciferase, luminescence, biochemical. Potency, µM (highest dose often 115 µM), usual class: inhibitors. 76,000 tested, 2.5% active; note: % is set by controls: 0 for no effect and ±100 for the full control effect; nearly all actives have a fitted effect of over 65% in size
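Purified P. pyralis luciferase (10nM final) in 50mM Tris acetate pH 7.5, 10mM Mg acetate, 0.01% Tween-20, 0.05% BSA with 10uM D-luciferin and 10uM ATP. Compounds titrated qHTS. Luminescence imaged on CCD.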
NIH3T3 tox: Cytotoxic Profiling in NIH 3T3 Cell Line of Diverse Libraries Using Quantitative High-Throughput Screening; NIH 3T3 viability, CellTiter-Glo ATP luminescence, 48-72 h; Potency, µM (series often up to 96.7 µM), inactives show top-dose activity change, negative = cytotoxicity, actives largely listed as inhibitors; 94,000 tested, 4.3% active; AID 1345082, 2018; note: % is set by controls: 0 for no effect and ±100 for the full control effect; nearly all actives have a fitted effect of over 55% in size
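Cells were seeded at 400 per well, treated with pin-transferred compound, and kept 48 or 72 hr at 37 °C before CellTiter-Glo addition and luminescence imaging of cellular ATP.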
NPR1 antag: Natriuretic polypeptide receptor (hNpr1) antagonism - Primary qHTS | Atrial natriuretic peptide receptor 1 (Homo sapiens), P16066 | HEK293 hNpr1 GloSensor cGMP, ANP-stimulated luminescence | Potency, µM (titrated, usually from 46.3 µM), for the others: top-dose activity change, negative = inhibition, actives largely listed as inhibitors | 76,000 tested, 1.6% active; calls by dose curve; note: % is set by controls: 0 for no effect and ±100 for the full control effect; nearly all actives have a fitted effect of over 60% in size
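Compound pre-incubated 30 min at room temperature on GloSensor-loaded HEK293 cells stably carrying hNpr1 and the pGS-40F cGMP biosensor. Stimulation uses hNppA at 0.1 nM final; luminescence is taken at baseline and 20 min post-agonist.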
HEK cytotox: Cytotoxic Profiling in HEK 293 Cell Line of Diverse Libraries Using Quantitative High-Throughput Screening; HEK 293 viability, ATP luminescence (CellTiter-Glo), 48-72 h; Potency, µM (titrated, usually from 115 µM), for inactives: top-dose activity change, negative = cytotoxicity, hits mostly inhibitors; 94,000 tested, 6.6% active; note: % is set by controls: 0 for no effect and ±100 for the full control effect; nearly all actives have a fitted effect of over 60% in size
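250 HEK 293 cells/well; compound by pintool; incubated 48 or 72 hr at 37 degree Celsius; CellTiter-Glo added, 10 min RT, luminescence imaged.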
Npr1 antag conf: Natriuretic polypeptide receptor (hNpr1) antagonism - Confirmation | shares compounds with NPR1 antag | HEK293 hNpr1 cGMP GloSensor luminescence, ANP-stimulated | Potency, µM (doses to about 57.6 µM), for the others: at the top dose activity change, negative = inhibition, hits mostly inhibitors | 1,400 tested, 76% active; calls by dose curve; note: nearly all actives have a fitted effect of over 70% in size
Npr2 selectivity: Natriuretic polypeptide receptor (hNpr2) antagonism - Subtype selectivity assay | shares compounds with NPR1 antag | HEK293 hNpr2 GloSensor cGMP luminescence, CNP-stimulated | Potency, µM (top dose mostly 57.6 µM), inactives show at the highest dose activity change, negative = inhibition, hits mostly inhibitors | 1,400 tested, 67% active | AID 1347046, 2019; calls by dose curve; note: nearly all actives have a fitted effect of over 70% in size
Target sequence (P20594 whole entry, looked up): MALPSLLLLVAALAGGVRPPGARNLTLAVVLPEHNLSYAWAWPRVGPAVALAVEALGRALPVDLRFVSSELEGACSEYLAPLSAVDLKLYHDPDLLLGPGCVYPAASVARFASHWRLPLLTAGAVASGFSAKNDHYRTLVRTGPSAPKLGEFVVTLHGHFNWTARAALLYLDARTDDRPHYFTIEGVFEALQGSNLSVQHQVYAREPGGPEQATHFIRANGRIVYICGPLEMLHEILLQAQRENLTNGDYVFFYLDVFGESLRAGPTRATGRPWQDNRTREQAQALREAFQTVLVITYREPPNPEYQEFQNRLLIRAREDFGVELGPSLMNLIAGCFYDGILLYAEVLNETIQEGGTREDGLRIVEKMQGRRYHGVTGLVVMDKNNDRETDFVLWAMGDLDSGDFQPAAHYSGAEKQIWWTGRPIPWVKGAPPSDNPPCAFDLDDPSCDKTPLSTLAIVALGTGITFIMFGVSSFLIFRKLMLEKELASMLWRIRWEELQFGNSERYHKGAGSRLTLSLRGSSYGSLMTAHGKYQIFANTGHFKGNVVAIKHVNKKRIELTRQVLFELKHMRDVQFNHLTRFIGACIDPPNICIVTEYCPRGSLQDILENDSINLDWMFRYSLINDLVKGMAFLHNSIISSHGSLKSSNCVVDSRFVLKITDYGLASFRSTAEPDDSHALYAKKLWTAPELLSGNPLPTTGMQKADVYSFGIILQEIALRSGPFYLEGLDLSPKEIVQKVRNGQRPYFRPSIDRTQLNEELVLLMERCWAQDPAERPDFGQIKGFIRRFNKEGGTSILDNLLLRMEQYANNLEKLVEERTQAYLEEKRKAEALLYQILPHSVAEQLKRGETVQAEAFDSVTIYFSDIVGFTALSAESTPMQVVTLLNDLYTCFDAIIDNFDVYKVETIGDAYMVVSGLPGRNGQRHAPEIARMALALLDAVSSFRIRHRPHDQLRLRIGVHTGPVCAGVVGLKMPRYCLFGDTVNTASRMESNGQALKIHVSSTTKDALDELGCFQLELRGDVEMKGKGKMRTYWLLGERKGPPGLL
FLuc inh counter: Natriuretic polypeptide receptor (hNpr1) antagonism - Confirmation firefly luciferase (FLuc) inhibition counterscreen; AID 1347047, 2019; shares compounds with NPR1 antag; Potency, µM (doses to about 57.6 µM), without a hit: at the highest dose activity change, negative = inhibition, most hits filed as inhibitors; 1,400 tested, 0.7% active; purified FLuc enzyme, luminescence, Km substrate; note: 0% is about no effect
GloSensor cGMP: Natriuretic polypeptide receptor (hNpr1) antagonism - Counterscreen GloSensor control cell line. shares compounds with NPR1 antag. HEK293 GloSensor cGMP, SNP-stimulated, luminescence. Potency, µM (doses to about 57.6 µM), without a hit: at the top dose activity change, negative = inhibition, most hits filed as inhibitors. 1,400 tested, 69% active. AID 1347051, 2019; calls by dose curve; note: % is set by controls: 0 for no effect and ±100 for the full control effect; nearly all actives have a fitted effect of over 70% in size
* hit, by the source's call; i = inactive; ? = inconclusive; / = not tested or not shown; [ ] = dose if it differs, or a comment. Shown are actives, neighbours in structure and some others; about 11% of the full set was active somewhere. Unless noted, calls come from the whole dose curve; as a rule, active = well fitted curve in the direction sought with a large enough effect; inconclusive = small, poorly fitted or top-dose-only effect, or another doubt; inactive = no such curve, though single readings can be large; an effect the other way counts as inactive or inconclusive. Potency is the fitted concentration of half-maximal effect.

SMILES	FLuc inh	NIH3T3 tox	NPR1 antag	HEK cytotox	Npr1 antag conf	Npr2 selectivity	FLuc inh counter	GloSensor cGMP
O=C1COc2ccc(-c3ccoc3)nc2CN1Cc1ccccc1	i	?	?	?	?	?	-2.8%[86.2 µM]	?
Cc1ccc(S(=O)(=O)N2CC(c3nc(-c4ccncc4)no3)C2)cc1	i	-17.8%	-21.5%	?	/	/	/	/
CCc1noc(CC2CCOC3(CCN(S(=O)(=O)c4cccc(Cl)c4)CC3)C2)n1 (centres undefined)	i	?	10µM*	?	21.7µM*	?	-2.0%	21.7µM*
NC(=O)[C@@H](Cc1c[nH]c2ccccc12)NC(=O)[C@@H]1C[C@@H](NS(=O)(=O)c2cccs2)CCN1C(=O)CSCC(=O)O	i	-0.9%	0.3%	-3.8%	/	/	/	/
COc1ccc(-c2cc(N3CCC(NC(=O)c4cccc(C)c4)C3)n[nH]2)cc1 (centres undefined)	i	-17.0%	0.7%	?	/	/	/	/
N#Cc1cccnc1N1CCC(NC(=O)c2ccc3nccn3c2)CC1	i	-62.7%	11.2µM*	?	21.7µM*	24.3µM*	1.8%	19.3µM*
O=C(NCCNC(=O)c1ccccc1F)c1ccc(-c2cncnc2)cc1	/	-19.0%	/	-23.2%	/	/	/	/
COc1ccccc1C(=O)N1CCCn2nc(C)c(-c3cccnc3N3CCOCC3)c21	i	?	5.0%[70.6 µM]	i	/	/	/	/
CCc1cc(N2CCOC(c3ccc4cc(OC)ccc4c3)C2)nc(C)n1 (centres undefined)	i	?	11.2µM*	35.5µM*	21.7µM*	21.7µM*	?	17.2µM*
CCn1ncc(NC(=O)Cn2ncc3cc(-c4cccc(OC)c4)ccc32)n1	?	-67.5%	?	-56.7%	/	/	/	/
CC(C)S(=O)(=O)N1CC(Oc2ccc(-c3noc(C4CCOCC4)n3)cc2)C1	i	-13.8%	2.24µM*	?	10.9µM*	12.2µM*	-1.2%	10.9µM*
Cc1cccc(CNC(=O)c2csc(N3CCN(c4ccccc4)CC3)n2)c1	i	?	12.6µM*	39.8µM*	24.3µM*	24.3µM*	-1.4%	21.7µM*
O=C1C(N2CCN(S(=O)(=O)Cc3cccc(Cl)c3)CC2)CCN1Cc1cccnc1 (centres undefined)	i	-6.3%	2.4%	?	/	/	/	/
COC1C(=O)N(C2CCN(C(=O)c3sc(C)nc3C)CC2)C12CCOCC2 (centres undefined)	i	-0.1%	-1.4%	0.3%	/	/	/	/
CCC(=O)N1CCc2sc(C(=O)NC3CCN(Cc4ccccc4)CC3)cc2C1	i	-24.3%	-20.4%	?	/	/	/	/
CCc1noc(CC2CCOC3(CCN(S(=O)(=O)c4cc(F)ccc4C)CC3)C2)n1 (centres undefined)	i	?	?	?	/	/	/	/
CN(Cc1ccc(-c2ccccc2)cc1)C(=O)c1ccccc1Cl	i	?	-8.3%	?	/	/	/	/
CN(C)c1cccc(C(=O)N2CCC(OCCOc3ccc(F)cc3)CC2)c1	i	?	12.6µM*	?	24.3µM*	24.3µM*	-15.9%	21.7µM*
COc1ccc(CN2CC3(CCN(C(=O)c4cn[nH]c4-c4ccc(F)cc4)CC3)C2=O)cc1	i	?	11.2µM*	28.2µM*	13.7µM*	19.3µM*	-4.3%	12.2µM*
Cc1noc(-c2ccn3c(CNC(=O)C(C)c4ccccc4)nnc3c2)n1 (centres undefined)	i	2.0%	13.0%	i	/	/	/	/
Cc1nn(-c2ccc(C(F)(F)F)cc2)c(C)c1[C@@H]1C=C[C@@H](NC(=O)c2ccc(N(C)C)cc2)C1	?	?	-14.2%	?	/	/	/	/
CC(C(=O)N1Cc2c(C(=O)NC3CC3)nn(C)c2C1)c1ccccc1 (centres undefined)	/	i	/	i	/	/	/	/
F[C@@H]1CN(Cc2ccc(C(F)(F)F)cc2)C[C@@H]1OCc1nc2ccccc2[nH]1	i	?	28.2µM*	79.4µM*	39.6µM*	39.6µM*	-2.1%[86.2 µM]	39.6µM*
Fc1ccc(-c2cnc([C@@H]3COCCN3Cc3c[nH]c4ccccc34)[nH]2)c(F)c1	i	?	25.1µM*	79.4µM*	35.3µM*	44.4µM*	-6.3%[86.2 µM]	39.6µM*
CC1=C[C@@H](CNS(=O)(=O)c2ccccc2)[C@H](C(C)C)C[C@H]1CC(=O)NCCN(C)C	i	?	-0.9%	?	/	/	/	/
SMILES	FLuc inh	NIH3T3 tox	NPR1 antag	HEK cytotox	Npr1 antag conf	Npr2 selectivity	FLuc inh counter	GloSensor cGMP
O=C(c1ccc(F)c(Cl)c1)N1CCC(n2cc(-c3nc(-c4ccccc4)no3)nn2)CC1	i	?	12.6µM*	?	24.3µM*	21.7µM*	-19.8%	21.7µM*
Cc1cccc(NC(=O)N2CCc3c(C(=O)N(C)Cc4ccco4)cccc32)c1	?	?	-19.0%	?	/	/	/	/
O=C(Cn1nc2c(cc1=O)CCCC2)NCc1nnc2ccccn12	i	2.6%	0.0%	?	/	/	/	/
O=C(Cc1c[nH]c2ncc(-c3ccccc3Oc3ccccc3)cc12)NCc1cccnc1	i	?	28.2µM*	?	22.2µM*	22.2µM*	-10.4%[86.2 µM]	19.8µM*
CC(C)NC(=O)NCc1nnc2n1C(C(=O)NCCc1ccc(Cl)cc1)CC2 (centres undefined)	/	-18.6%	/	-3.8%	/	/	/	/
CC(C)c1ccc(NC(=O)c2cc3n(n2)CC(c2ccc(Cl)cc2)OC3)cc1 (centres undefined)	i	-19.6%	10µM*	?	13.7µM*	?	-15.2%	10.9µM*
O=C(NCCc1ccccc1F)C1CN(c2cccc(Cl)c2)C(=O)N1 (centres undefined)	i	-28.3%	28.3%	-16.9%	/	/	/	/
Cc1ccc(CN2C[C@@H]3C(=O)N(C)C(=O)[C@@H]3C2)cc1C	i	-5.1%	4.4%	2.9%	/	/	/	/
